Source: PubChem
Pf growth 48h – inhibits P. falciparum growth in the first generation, 48 h | Potency, µM (doses to about 28.7 µM), for inactives: at the highest dose activity change, negative = inhibition, actives largely listed as inhibitors | P. falciparum luciferase growth in erythrocytes, 48 h | 5.9% of 310,000 active; also: % is scaled to controls: 0 for no effect and ±100 for the full control effect
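Luminescence readout; reporter = integrated firefly luciferase in P. falciparum. RBC culture at 2% hematocrit, 0.1% parasitemia final, 37 C/5% CO2; decreased signal taken as growth inhibition.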
AMA1-RON2 inh – disrupts binding of P. falciparum AMA1 to RON2; Potency, µM (top dose mostly 58.2 µM), without a hit: top-dose activity change, negative = inhibition, most hits filed as inhibitors; AID 720542; AlphaScreen AMA1-biotinylated RON2 peptide binding; 0.2% of 360,000 active;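 also: 0% = vehicle wells and -100% = peptide control; nearly all actives have a fitted effect of over 45% in size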
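AMA1 (3D7) with his tag at 25 nM final met compounds first, then biotinylated RON2 peptide at 25 nM; detection used donor plus acceptor beads, 10 µg/mL apiece, read by AlphaScreen after 30 min at room temperature.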
Pf growth 96h – P. falciparum growth inhibition at 96 hour, primary screen for plastid delayed-death inhibitors; AID 504834; Potency, µM (doses to about 28.7 µM), for the others: at the top dose activity change, negative = inhibition, usual class: inhibitors; P. falciparum luciferase reporter growth, 96 h; 6.9% of 320,000 active; also: % is scaled to controls: 0 for no effect and ±100 for the full control effect
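Two parasite generations (96 h, 37 C, 5% CO2) of compound exposure in infected erythrocytes (0.05% parasitemia, 2% hematocrit). Luciferase-reporter P. falciparum; decreased luminescence indicates inhibited growth, aimed at apicoplast-acting delayed death.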
SARS PLpro yeast – blocks SARS-CoV papain-like protease in a yeast assay | S. cerevisiae expressing SARS-CoV PLpro, growth rescue | Potency, µM (top dose mostly 32.9 µM), inactives show at the highest dose activity, positive = growth rescue, actives largely listed as activators | 0.19% of 330,000 active | AID 485353; calls by dose curve; also: 0% is about no effect; nearly all actives have a fitted effect of over 55% in size
An asterisk follows results filed as active; ? = inconclusive; . = no result given; [ ] = dose if it differs, or a comment. Only some compounds are listed: those with a hit (about 9.4% of all), similar ones and a draw of the others. Unless noted, calls follow the shape of the dose curve; as a rule, active = well fitted curve in the direction sought with a large enough effect; inconclusive = small, poorly fitted or top-dose-only effect, or another doubt; inactive = no such curve, though single readings can be large; an effect the other way counts as inactive or inconclusive. Potency is read from the fitted curve at half-maximal effect.

SMILES | Pf growth 48h | AMA1-RON2 inh | Pf growth 96h | SARS PLpro yeast
COc1ccc(S(=O)(=O)N2CCOCC2)cc1NC(=O)c1c(-c2ccccc2)noc1C | ? | -12% | 10µM* | -6%
O=C(CCCc1ccccc1)NCCc1cnc[nH]1 | 30% | -12% | 29% | 2%
COC(=O)CCC(=O)OC1(C)C(=O)C=C2C=C(C3CC3)N(CC3CC3)C=C2C1=O (stereo not drawn) | 10µM* | -2% | 4.1µM* | 0%
O=C(NCC1CCCO1)c1ccc(S(=O)(=O)N2CCC(c3nc4ccc(Cl)cc4[nH]3)CC2)cc1 (stereo not drawn) | 13µM* | -10% | -26% | -4%
COc1cccc(C(=O)N(Cc2cc3cc(C)ccc3[nH]c2=O)C(C)C)c1 | 7.4µM* | 12% | 3.7µM* | 1%
Cc1ccc(CN2CCC(NC(=O)c3ccccc3)CC2)cc1 | 5% | -1% | 24% | 0%
CC(=O)N1CCN(c2ncnc3sc(-c4ccccc4)cc23)CC1 | 17% | -6% | ? | -2%
CC(C)(C)NCC(O)COc1ccccc1C(=O)CCc1ccccc1 (stereo not drawn) | . | 0% | ? | 4%
COc1cccc(OC)c1OCCCN1CCOCC1 | -4% | -1% | -4% | 7%
Cc1cc(F)ccc1S(=O)(=O)N1CCCOC1CNC(=O)C(=O)NCCc1c[nH]c2ccccc12 (stereo not drawn) | ? | -3% | 9.3µM* | -2%
CCOc1ccc2[nH]c3c(NCCc4ccc(OC)c(OC)c4)ncnc3c2c1 | 4.7µM* | -29% | 3.7µM* | 1%
O=C(C1CCCN(Cc2ccc(Br)cc2)C1)N1CCCCC1 (stereo not drawn) | -9%[0.00184 µM] | ? | 29% | 1%
C/C(=C\C(=O)OCCCCCCCCC(=O)O)C[C@@H]1OC[C@H](C[C@@H]2O[C@H]2[C@@H](C)[C@H](C)O)[C@@H](O)[C@H]1O | 0.19µM* | -1% | 0.03µM* | .
CC(C)N(Cc1ccccc1)C(=O)CN1C(=O)c2ccccc2C1=O | 7% | -2% | -24% | ?
CCCN(CCC)C(=O)Cc1coc2ccc3ccccc3c12 | 12µM* | 7% | . | 9%
COC(=O)C1CCN(c2nc3ccccc3nc2C(C#N)C(=O)NCCc2ccccc2)CC1 (stereo not drawn) | -2% | -3% | 15µM* | 3%
O=C(O)CCC(=O)N1CCc2cc(S(=O)(=O)NCCc3ccc(Cl)cc3)ccc21 | 9% | 18% | ? | -2%
CCc1ccc(C(C(=O)NCc2ccccc2)N(C(=O)c2csnn2)C2CC2)cc1 (stereo not drawn) | 0% | -4% | ? | 1%
Oc1ccc(/C=N/Nc2ccnc3cc(Cl)ccc23)c(O)c1 | 0.59µM* | -4% | 0.37µM* | 1%
Cc1ccc2nc(-c3ccccc3)cn2c1 | 50% | 9% | ? | -23%
Clc1ccc(SCCn2ccnc2)cc1 | -17% | 16% | 13µM* | -2%
CC(=O)c1sc2nc(C)c3c(c2c1N)CCCC3 | 15% | 16% | 2% | 1%
c1ccc(-c2ccccc2OCCCCN2CCCCC2)cc1 | 10µM* | 7% | 18% | -4%
CCOc1ccc(Oc2ccc(C(F)(F)F)cc2NC(=O)C2=COCCO2)cc1 | 15µM* | 10% | ? | 0%
Cc1cc(C)nc(N2CCCC(C(=O)Nc3nc4ccc(S(C)(=O)=O)cc4s3)C2)n1 (stereo not drawn) | 7.4µM* | -7% | . | -1%
SMILES | Pf growth 48h | AMA1-RON2 inh | Pf growth 96h | SARS PLpro yeast
CC/C(Cc1ccccc1)=N\NC(=O)c1cc([N+](=O)[O-])cc([N+](=O)[O-])c1 | -3% | 77% | 142% | -1%
Cc1ccc(S(=O)(=O)Cn2nnnc2CN2CCCC3(CCCCC3)C2)cc1 | 13µM* | 1% | . | -14%
Cc1nc2c(C)cccc2cc1C(=O)N/N=C/c1ccc(C(=O)O)cc1 | 13% | -5% | 10% | 1%
O=C(c1cccc(N2C(=O)C3CC=CCC3C2=O)c1)N1CCCCCC1 (stereo not drawn) | 5% | 4% | 0.17µM* | 8%
COC(=O)/C=C1/SC(=Nc2ccc(C)cc2C)NC1=O | ? | 14% | ? | 4%
O=C(C[n+]1cccc(CNC(=O)c2ccc(OC(F)F)cc2)c1)Nc1ccc(SC(F)F)cc1 | 1.7µM* | 0% | 0.17µM* | -1%
NC(=O)C1CN(C(=O)c2cccc(S(=O)(=O)N3CCc4ccccc43)c2)c2ccccc2O1 (stereo not drawn) | 8.3µM* | 12% | ? | -7%
COc1ccc2[nH]c(-c3cccc(F)c3)cc(=O)c2c1 | ? | -2% | 5.2µM* | -14%
COc1ccc(-n2nccc2-c2nn(-c3cccc(OC)c3)c(=O)n(C)c2=O)cc1 | . | -5% | -6% | -4%
O=C(O)[C@@H]1CCCN1C(=O)CCc1c[nH]c2ccccc12 | 47% | -2% | 29% | -1%
CCOC(=O)CC(=O)c1sc2c(c1N)c(=O)[nH]c(=O)n2-c1ccc(OC)cc1 | ? | -4% | 5.2µM* | -1%
CCC(CO)Oc1cc(NC(=O)Cc2ccccc2F)c2ncn(C(C)C)c2c1 (stereo not drawn) | . | -1% | . | 3%
Cc1ccc(CN2CCC(CO)(CC3CCCCO3)CC2)o1 (stereo not drawn) | -5% | -3% | ? | 1%
Cc1occc1C(=O)N/N=C/c1c(O)ccc2ccccc12 | 2.6µM* | 75% | 0% | 14%
CC1(C(=O)NCc2ccc(Cl)c(Cl)c2)Oc2cccnc2NC1=O (stereo not drawn) | ? | 4% | 5.2µM* | 2%
Cc1ccc(/C=N/N2CCN(Cc3ccccc3)CC2)cc1 | 19% | 13µM* | 33% | 1%
COc1ccc(C(=O)NNC(=O)C(=O)Nc2ccc(C)c(Cl)c2)cc1 | 38% | 65% | 45% | 0%
C#CCOCCOCCOCCNc1nc(N2CCN(C(=O)CCCCCCCCCCNC(=O)[C@@H](CCSC)n3cc(CCO)nn3)CC2)nc(N2CCN(C(=O)CCCCCCCCCCNC(=O)[C@H](CCC(=O)O)n3cc(CCCCCN)nn3)CC2)n1 | 5.2µM* | -14% | 10µM* | -1%
CCOC(=O)C1CCCN(Cc2ccc(OCc3ccccc3)c(OC)c2)C1 (stereo not drawn) | -48% | -21% | 13µM* | 6%
O=C(Nc1ccccc1C(=O)N/N=C/c1ccco1)c1ccccc1Cl | 9% | 29% | -1% | 1%
COc1ccccc1N(Cc1cc2ccc(C)cc2[nH]c1=O)C(C)=O | 5% | -3% | ? | -1%
CC1(C)C(=O)OC(c2cc(Br)ccc2O)C(C)(C)C1=O (stereo not drawn) | 12µM* | -10% | 31% | 11%
COCCN(C(=O)C(F)(F)F)C(C(=O)NC1CCCCC1)c1ccco1 (stereo not drawn) | -13% | 8% | 12µM* | 8%
COc1cccc(-c2nnc(SC(C(=O)c3c[nH]c4ccccc34)c3ccccc3)n2C)c1 (stereo not drawn) | 13µM* | -2% | 13µM* | 16%
O=C(NC1CCCCC1)C1CCCN1S(=O)(=O)c1ccc(F)cc1 (stereo not drawn) | -6% | -8% | 30% | 12%
O=C1C2C(c3ccccc3)CC=CC2[C@H](c2ccc3ccccc3c2)N1Cc1ccccc1 (stereo partly drawn) | ? | 10% | ? | -2%
C=CCNC(=O)c1ccc(C(=O)c2ccccc2)cc1 | 45% | 18% | 36% | 2%
Cc1cc(C)nc(-n2ncc3c2CC(c2ccccc2C)CC3=O)n1 (stereo not drawn) | ? | -5% | 5.2µM* | -15%
CN(c1ccccc1)c1nc(-n2ccnc2)nc(-n2ccnc2)n1 | ? | 6% | . | -10%
